From PubChem BioAssay
ANO1 activ = activates or potentiates the mouse TMEM16A chloride channel; HEK293 TMEM16A/YFP-H148Q/I152L, iodide quench fluorescence; stronger effect = lower value; actives 0.3% (n = 340,000); B-score at 10 µM;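 active = fluorescence-ratio B-score plate-corrected deviation score at least 3 library SD below zero, with starting fluorescence score within 5 deviations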;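 note: channel opened by trigger with iodide after compound preincubation; score built on the fluorescence ratio of max minus min over baseline; more negative score means more quench and so TMEM16A activation or potentiation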
DNA FID counter = displaces DNA intercalator in HCV helicase counter-screen; DNA fluorescent intercalator displacement, fluorescence; inhibition, % at 7.9 µM; actives 0.17% (n = 290,000); AID 1845; in the data active = inhibition above about 37%;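 note: higher means more ethidium bromide displaced from hairpin DNA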
PP1 inh = counter-screen for PP5 inhibitors: inhibitors of human PP1-alpha; inhibition, % at 6.7 µM; actives 0.9% (n = 320,000); P62136; AID 2235; purified PP1alpha, OMFP fluorescence;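 active = inhibition above the mean inhibition of all tested compounds plus 3 SD, computed separately for each screening campaign, cut at about 15% in these data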
PREPL inh = inhibitors of human prolyl oligopeptidase-like enzyme PREPL | Q4J6C6 | recombinant PREPL, fluorescence polarization activity-based probe | inhibition, % at 5.96 µM | actives 0.68% (n = 320,000) | AID 2751; in the data active = inhibition above about 43%
ANO1 block = blocks the mouse calcium-activated chloride channel TMEM16A | HEK293 TMEM16A/YFP iodide influx fluorescence, ionomycin | actives 1.2% (n = 310,000) | normalized B-score (activity score, 25-100; higher = stronger inhibition) at 10 µM | Q8BHY3;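 active = ratio plate-corrected score three or more library SD toward inhibition, starting fluorescence score within five deviations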;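 note: score derived from kinetic fluorescence span divided by baseline fluorescence per well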
PP5 primary = PP5 (human) phosphatase inhibition; AID 1987; inhibition, % at 6.7 µM; P53041; purified PP5c, OMFP substrate fluorescence; actives 0.18% (n = 320,000);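 active = inhibition above the campaign's mean inhibition across all tested compounds plus 3 SD, cut at about 9.5% in these data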
Target sequence (P53041 whole entry, looked up): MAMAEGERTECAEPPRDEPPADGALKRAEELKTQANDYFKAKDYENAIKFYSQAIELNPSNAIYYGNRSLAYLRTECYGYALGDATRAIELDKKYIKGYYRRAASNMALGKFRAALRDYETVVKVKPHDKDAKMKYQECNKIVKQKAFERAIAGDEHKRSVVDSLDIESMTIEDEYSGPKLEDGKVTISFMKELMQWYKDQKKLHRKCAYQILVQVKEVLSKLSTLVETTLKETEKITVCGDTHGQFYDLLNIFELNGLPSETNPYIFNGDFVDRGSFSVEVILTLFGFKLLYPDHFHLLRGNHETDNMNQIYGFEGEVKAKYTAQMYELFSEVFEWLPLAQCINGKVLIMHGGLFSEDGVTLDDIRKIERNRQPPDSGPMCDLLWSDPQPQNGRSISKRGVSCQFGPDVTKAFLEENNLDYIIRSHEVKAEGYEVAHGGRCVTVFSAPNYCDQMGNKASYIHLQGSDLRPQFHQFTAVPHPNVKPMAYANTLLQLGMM
Hits are given with their value; 0 = inactive; - = not tested or not shown. Most compounds without a hit are left out; they make up all but 2.7% or so of the library.

SMILES	ANO1 activ	DNA FID counter	PP1 inh	PREPL inh	ANO1 block	PP5 primary
CCc1ccc2nc(N(CCCN(C)C)C(=O)c3ccc(C(=O)c4ccccc4)cc3)sc2c1	0	38	0	0	0	0
O=C(NC1CCC1)C1CCC(=O)N(Cc2cccc(F)c2)C1 (stereo unspecified)	-6.2	0	-	-	0	-
CCCCCCCCCCCn1nnnc1N	0	-	-	-	-	-
O=C(N/N=C/c1cccnc1)c1cccc(S(=O)(=O)Nc2cccc(Cl)c2)c1	0	0	0	0	0	0
COCc1[nH]nc2c1C(c1ccc(OC)cc1)C(C#N)=C(N)O2 (stereo unspecified)	0	0	0	0	0	0
O=c1[nH]cc(S(=O)(=O)N2CCN(c3cccc(C(F)(F)F)c3)CC2)c(=O)[nH]1	0	-	16	0	0	0
Cc1ccc(S(=O)(=O)c2ccc(Cl)cc2)cc1S(=O)(=O)N1CCOCC1	0	0	0	0	25	0
Cn1c(=O)[nH]c(N)c(Br)c1=O	0	-	-	-	-	-
Cc1nc2nc(N)nn2c(C)c1C/C=C/c1ccccc1	-37	0	0	0	0	0
COc1ccc(C2=NS(=O)(=O)N(C)C(C(=O)Nc3ccc4c(c3)OCO4)=C2)cc1	0	0	0	0	0	0
O=C(O)C(C(O)c1ccccc1)[n+]1ccccc1 (stereo unspecified)	-20.2	-	0	0	0	0
O=C(CCC1CCCC1)Nc1cc(C(F)(F)F)ccc1N1CCOCC1	0	-	17.0	0	0	0
CCOc1ccc(NC(=O)CN2C(=O)NC(CCc3ccccc3)C2=O)cc1OCC (stereo unspecified)	0	-	-	0	-	-
N#CC1(NC(=O)Cn2cc(C(F)(F)F)cc(Cl)c2=O)CCCCC1	0	0	0	0	0	0
CCCCOc1ccc(C(=O)N2CCCC2)cc1	0	0	0	0	0	0
COc1ccc(N(CC(=O)NCc2ccc(F)cc2)C(=O)c2snc(C(N)=O)c2N)cc1OC	0	0	0	0	0	0
COc1ccc(S(=O)(=O)NCc2ccc(C(=O)NCc3cccnc3)cc2)cc1	-	0	0	0	0	0
COc1ccccc1CCNS(=O)(=O)c1cc2c3c(c1)CCN3C(=O)CC2	0	-	0	0	0	0
CCCSc1nc2sc3c(c2c(=O)[nH]1)CCN(Cc1ccccc1)C3	-5.59	0	0	0	0	0
CCN(CC)S(=O)(=O)c1cccc(NC(=O)Nc2cccc(C(F)(F)F)c2)c1	0	0	0	0	100	0
COc1ccc(-c2cc(N)n(S(=O)(=O)c3c(F)c(F)c(F)c(F)c3F)n2)cc1OC	0	0	0	0	100	0
O=C(NCCc1ccc2c(c1)OCCO2)c1ccccn1	0	0	0	0	0	0
COc1ccc(C(=O)N/N=C/c2ccc(OC(=O)c3ccccc3)cc2)cc1	0	0	0	0	0	0
CCc1ccc(-c2nc(CSCC(=O)N3CCN(c4ccccn4)CC3)c(C)o2)cc1	0	0	0	0	100	0
COc1ccccc1N1CCN(C(=O)c2ccc(-c3nc4ccccc4s3)o2)CC1	0	-	0	0	-	0
SMILES	ANO1 activ	DNA FID counter	PP1 inh	PREPL inh	ANO1 block	PP5 primary
CCS(=O)(=O)C1=NN2C(=N)/C(=C\c3ccc(OC(=O)c4ccco4)c(OC)c3)C(=O)N=C2S1	0	0	0	51	0	0
C#CCOCCOCCOCCNc1nc(N2CCN(C(=O)CCCCCCCCCCNC(=O)[C@H](CCCN=C(N)N)n3cc(C[C@@H](C)CC)nn3)CC2)nc(N2CCN(C(=O)CCCCCCCCCCNC(=O)[C@@H]([C@H](C)CC)n3cc(CCCCCN)nn3)CC2)n1	-	-	71	60	25	0
O=C(CCC(=O)c1ccccc1)Nc1ccc(C(=O)O)cc1	0	0	-	-	0	-
CCN(CC)CCNC(=O)c1ccc(NC(=O)COc2ccc3c(c2)CCC3)cc1	0	-	0	0	-	0
COc1ccc(CNc2ncnc(N)n2)cc1	0	0	0	0	0	0
O=C(O)CN1C(=O)/C(=C\c2cc(Br)ccc2OCc2ccccc2Cl)SC1=S	0	0	0	0	0	0
CCOC(=O)c1sc(=S)n(C)c1NC(=O)c1ccc(C(C)(C)C)cc1	0	0	0	0	25	0
Cc1c(NC(=O)Cn2[nH]c(=O)c3ccccc3c2=O)c(=O)n(-c2ccccc2)n1C	0	0	0	0	0	0
COc1cccc(Oc2ccc(N/C=C/C(=O)C(C)(C)C)cc2)c1	0	0	0	0	25	0
Cc1cccc(C(=O)Nc2nnc(SCC(=O)NCc3ccco3)s2)c1	0	0	0	0	0	0
